For the assay, the target named is T1, MutS (Salmonella typhimurium, UniProt P0A1Y0 P0A1Y0:1-855).
T1 sequence: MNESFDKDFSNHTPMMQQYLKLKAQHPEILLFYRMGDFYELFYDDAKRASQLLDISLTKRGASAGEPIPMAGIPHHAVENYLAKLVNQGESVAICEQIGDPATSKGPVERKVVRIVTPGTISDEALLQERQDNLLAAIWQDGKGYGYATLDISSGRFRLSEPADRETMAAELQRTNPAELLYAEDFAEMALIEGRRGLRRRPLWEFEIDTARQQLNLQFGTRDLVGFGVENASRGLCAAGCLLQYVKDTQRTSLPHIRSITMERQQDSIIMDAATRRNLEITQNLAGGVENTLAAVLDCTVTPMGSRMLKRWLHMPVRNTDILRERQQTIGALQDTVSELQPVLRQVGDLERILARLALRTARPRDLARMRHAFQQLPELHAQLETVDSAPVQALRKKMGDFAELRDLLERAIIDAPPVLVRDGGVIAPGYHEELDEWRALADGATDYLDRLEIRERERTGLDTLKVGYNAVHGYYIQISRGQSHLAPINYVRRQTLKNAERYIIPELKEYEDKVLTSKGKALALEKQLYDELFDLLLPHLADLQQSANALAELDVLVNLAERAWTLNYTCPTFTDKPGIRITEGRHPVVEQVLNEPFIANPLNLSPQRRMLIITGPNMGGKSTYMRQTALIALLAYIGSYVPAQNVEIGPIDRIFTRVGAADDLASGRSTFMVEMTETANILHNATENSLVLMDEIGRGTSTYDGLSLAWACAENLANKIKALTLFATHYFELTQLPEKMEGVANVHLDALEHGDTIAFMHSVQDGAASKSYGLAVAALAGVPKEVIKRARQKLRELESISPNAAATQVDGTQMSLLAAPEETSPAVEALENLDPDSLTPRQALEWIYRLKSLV
Description: pulldown; homoduplex control precipitated 53 fold less; 5 mM MgCl2, on ice, competitor DNA. The following applies: tags: none (overproduced from pGW1825); chain copies: 2; label: 32P on DG6R; fully matched homoduplex; second strand (DG5) copied as printed, pairs with DG6R only if read 3'-5' relative to it; dsDNA, one strand shown. The method, then: Affinity fractionation of heteroduplex nucleic acid was performed as follows. Two binding reactions were incubated on ice for 30 minutes, one containing heteroduplex nucleic acid and a control containing homoduplex DNA. The heteroduplex reaction contained 14.5 pMol of MutS, 200 fmol of DG-4/6 Het, and 2 ug of competitor nucleic acid in a total volume of 20 ul. The control reaction contained 14.5 pmol of MutS, 200 fmol of DG-5/6 Hom, and 2 ug of competitor nucleic acid in a total volume of 20 ul. After 30 minutes on ice, 5 ul of anti-MutS antibody was added to each binding reaction, and the result was incubated on ice for 60 minutes. 10 ul of Staphylococcus aureus cells that had been washed twice in assay buffer were added to both binding reactions (see McKay, 1981, supra) and the result was incubated on ice for an additional 30 minutes. Both reactions were then spun in a microfuge for 3 minutes at 4° C. and the pellet was washed 8 times in assay buffer.
For the sequence GATCCGTCGACCTGCA, the binding signal was 1 fold (reference).

For the origin of these results see patent US5750335, “Screening for genetic variation” (Massachusetts Institute of Technology).
